17 compounds from PubChem BioAssay (NCATS) can be followed below.

Experiment [1] can be described thus: Viability qHTS for spleen associated tyrosine kinase inhibitor (SYKi) naive MV4-11 cells (AID 1963823). Also: nearly all actives have a fitted effect of over 40% in size. In a few lines:
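qHTS, SYK inhibitor-naive MV4-11; 500 cells/well; 72 hr compound exposure, 37 C; CellTiter-Glo added, 10 min RT; luminescence read.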
A general note: qHTS replaces the single test concentration by a dilution series.

Experiment [2] is described as follows: Viability qHTS for spleen associated tyrosine kinase inhibitor (SYKi) drug resistant MV4-11 cells (AID 1963824). Also: nearly all actives have a fitted effect of over 35% in size. The method in brief: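 SYK inhibitor-resistant MV4-11 AML cells, 500 per well, added to predispensed compounds and incubated 72 hr at 37 C, 5% CO2. Viability measured by CellTiter-Glo luminescence after 10 min at room temperature.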
A short description of experiment [3]: Quantitative highthroughput screen to assess conditional lethalithy of NOMO1 cells grown in RPMI1640 with untreated serum (RPMI+s) (AID 1963876). Also: nearly all actives have a fitted effect of over 35% in size.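 As to Viability: 100% = DMSO wells and 0% = empty wells without cells.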 In a few lines:
(§1)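 Each medium arm—HPLM with 10% dialyzed FBS, or RPMI1640 with 5 mM glucose and 10% untreated or dialyzed FBS—was screened against an 11-point, 3-fold compound titration for 48 h at 37 °C, with CellTiter-Glo luminescence as endpoint.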

The nature of experiment [4]: Quantitative highthroughput screen to assess conditional lethalithy of NOMO1 cells grown in RPMI1640 with dialyzed fetal bovine serum (RPMI+ds) (AID 1963877). Also: nearly all actives have a fitted effect of over 30% in size.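 As to Viability: series mostly up to about 46 µM; 100% = DMSO control wells and 0% = empty wells.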 In a few lines:
as §1

Experiment [5] in a line: Quantitative highthroughput screen to assess conditional lethalithy of NOMO1 cells grown in Human Plasma-Like Medium with dialyzed fetal bovine serum (HPLM+ds) (AID 1963878). Also: nearly all actives have a fitted effect of over 35% in size.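 As to Viability: 100% = DMSO wells and 0% = empty wells on each plate.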 The method in brief: as §1
A short description of experiment [6]: Cellular viability qHTS for adrenocortical cancer (ACC) cell line SW-13 (AID 1963989). Also: nearly all actives have a fitted effect of over 65% in size.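 As to activity (max response): cells grown in serum-free medium with ITS supplement; % is scaled to controls: 0 for no effect and ±100 for the full control effect.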 To be noted: SW-13 ACC cells viability, CellTiter-Glo, 48 h; activity (max response): stronger effect = lower value. In a few lines: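 Luminescent ATP read-out (CellTiter-Glo, 20 min at room temperature) measured metabolically competent SW-13 cells after 48 h compound treatment. Final concentrations spanned up to 46 uM; bortezomib served as positive control.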

Experiment [7] can be described thus: Quantitative highthroughput screen to assess conditional lethalithy of SEM cells grown in RPMI1640 with unreated serum (RPMI+s) (AID 1963883). Also: nearly all actives have a fitted effect of over 35% in size.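 As to Viability: 100% = DMSO wells and 0% = empty wells without cells.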 In a few lines: as §1
Experiment [8] is described as follows: Cellular viability qHTS for adrenocortical cancer (ACC) cell line NCI-H295R (AID 1963990). Also: nearly all actives have a fitted effect of over 60% in size. In a few lines:
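IC50 and maximal efficacy derive from four-parameter logistic modelling of titration curves, with reads scaled between DMSO-only wells (0%) and doxorubicin hydrochloride (100% inhibition). Compounds spanned up to 46 uM over 48 h.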

Experiment [9] can be described thus: Quantitative highthroughput screen to assess conditional lethalithy of P12 Ichikawa cells grown in Human Plasma-Like Medium with dialyzed fetal bovine serum (HPLM+ds) (AID 1963879). Also: nearly all actives have a fitted effect of over 35% in size. As to Viability: series mostly up to about 46 µM. The following applies: Potency: viability. In a few lines:
as §1

Experiment [10] can be described thus: Quantitative highthroughput screen to assess conditional lethalithy of P12 Ichikawa cells grown in RPMI1640 with dialyzed fetal bovine serum (RPMI+ds) (AID 1963880). Also: nearly all actives have a fitted effect of over 35% in size.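 As to Viability: 100% = DMSO wells and 0% = empty wells on each plate.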 The following applies: Potency: P12-Ichikawa viability. In a few lines:
as §1

A short description of experiment [11]: Quantitative highthroughput screen to assess conditional lethalithy of P12 Ichikawa cells grown in RPMI1640 with untreated serum (RPMI+s) (AID 1963881). Also: nearly all actives have a fitted effect of over 35% in size.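 As to Viability: series mostly up to about 46 µM; 100% = DMSO wells and 0% = empty wells without cells.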 To be noted: Potency: viability. In a few lines: as §1
Experiment [12] is described as follows: Quantitative highthroughput screen to assess conditional lethalithy of SEM cells grown in Human Plasma-Like Medium with dialyzed fetal bovine serum (HPLM+ds) (AID 1963882). Also: nearly all actives have a fitted effect of over 35% in size. As to Viability: series mostly up to about 46 µM. In a few lines:
as §1

Experiment [13] in a line: Quantitative highthroughput screen to assess conditional lethalithy of SEM cells grown in RPMI1640 with dialyzed fetal bovine serum (RPMI+ds) (AID 1963884). Also: nearly all actives have a fitted effect of over 35% in size.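 As to Viability: series mostly up to about 46 µM; 100% = DMSO control wells and 0% = empty wells without cells.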 The method in brief:
as §1

“And” between values parts separate entries of the source, which are not always exact repeats. Equal entries are not always repeated. Records with an inconclusive call do not appear. The source holds several records for some structures; these can differ, active in one and inactive in another. The source made the active and inactive calls. Calls follow the shape of the dose curve; as a rule, active = well fitted curve in the direction sought with a large enough effect; inconclusive = small, poorly fitted or top-dose-only effect, or another doubt; inactive = no such curve, though single readings can be large; an effect the other way counts as inactive or inconclusive.
Potency is read from the fitted curve at half-maximal effect.

Take `CC(C)(C)c1nc2c3cc[nH]c(=O)c3c3cc(F)ccc3c2[nH]1`: the Potency in [1] was 0.411 µM (active); in experiment [2] it was 0.651 µM (active); in [3], 5.9 µM (active); in experiment [4], 4.69 µM (active); in experiment [5], 2.09 µM (active). For the same compound, the activity (max response) in experiment [6] is -16.1% (inactive).
As to `Nc1nc2c(ncn2COC(CO)CO)c(=O)[nH]1`, the Potency entry in experiment [1], in experiment [2] and in [8] was “inactive” throughout. In addition, the Potency in experiment [3] is 26.4 µM (active); in experiment [4] it was 26.4 µM (active); in experiment [5], 23.5 µM (active); in experiment [7], 20.9 µM (active). In [6], the activity (max response) was 8.16% (inactive) and -8.2% (inactive).
`CC(C)OC(=O)C1=CN(C(=O)c2ccc(F)c(F)c2)CC(C)(C)c2c1[nH]c1ccccc21`: the Potency was 8.33 µM (active) in experiment [1] and 13.2 µM (active) in experiment [2]. Besides, the Potency result in experiment [3], in experiment [4], in experiment [9], in experiment [10], in experiment [11] and in experiment [12] was “inactive” in each case. Further, the Potency entry in experiment [7], in experiment [13] and in [8] was “inactive” throughout. Also, in experiment [6], the activity (max response) was -5.24% (inactive).
Regarding `CCCCOc1ccc(CC(=O)NO)cc1`, the Potency entry in experiment [1] is “inactive and 14.8 µM (active)”; in experiment [2], “inactive and 18.6 µM (active)”. For the same compound, the Potency result in [3], in [4], in experiment [5] and in experiment [8] was “inactive” in each case. In addition, the activity (max response) in experiment [6] was -10.9% (inactive).
As for `CC(C)(C)Cn1c(N)nc2ccc(-c3[nH]c(C(C)(C)C)nc3-c3ccc(F)cc3)nc21`, the Potency in experiment [1] was 16.6 µM (active); in [2], 461 nM (active) and 14.8 µM (active); in experiment [6] it was 25.1 µM (active). The Potency entry in [3], in experiment [4], in experiment [9], in experiment [10], in [11] and in experiment [12] was “inactive” in each case.
For the compound `S=P(N1CC1)(N1CC1)N1CC1`, the Potency result in [1] is “inactive and 6.61 µM (active)”; in experiment [2], 3.32 µM (active). Moreover, the Potency result in experiment [3], in [4], in experiment [9], in experiment [10], in experiment [11] and in [8] was “inactive” each time. The activity (max response) in experiment [6] is 10.4% (inactive).
With `CCCc1nn(C)c2c(=O)[nH]c(-c3cc(S(=O)(=O)N4CCN(C)CC4)ccc3OCC)nc12`, the Potency entry in [1], in experiment [3], in experiment [4], in experiment [5] and in [8] was “inactive” in each case. Further, the Potency in experiment [2] was 18.6 µM (active). In [6], the activity (max response) was 1.97% (inactive) and 1.26% (inactive).
For `OC(CCN1CCCCC1)(c1ccccc1)C1CC2C=CC1C2` (stereo not drawn), the Potency result in experiment [1], in experiment [3], in [4], in [9], in experiment [10] and in experiment [11] was “inactive” each time. The Potency result in experiment [12], in experiment [7], in [13] and in experiment [8] was “inactive” in each case. Moreover, the Potency result in experiment [2] was “inactive and 16.6 µM (active)”. The activity (max response) in experiment [6] was -4.13% (inactive) and -26% (inactive).
Consider `C[C@H](NC(=O)Cc1cc(F)cc(F)c1)C(=O)N[C@H](C(=O)OC(C)(C)C)c1ccccc1`, for which the Potency entry in [1], in experiment [3], in experiment [4], in [9], in experiment [10] and in [11] was “inactive” in each case. The Potency result in experiment [12], in experiment [7] and in [13] was “inactive” each time. In experiment [2], the Potency is 14.8 µM (active). In [6], the activity (max response) is 3.52% (inactive).
In the case of `O=S(=O)(O)CCS`, the Potency result in experiment [1], in [2], in experiment [12], in experiment [7], in experiment [13] and in experiment [8] was “inactive” each time. Besides, the Potency is 0.743 µM (active) in experiment [3]; 0.833 µM (active) in experiment [4]; 3.72 µM (active) in experiment [9]; 8.33 µM (active) in experiment [10]; 3.72 µM (active) in [11]. Further, the activity (max response) in [6] is 21.9% (inactive) and 0.753% (inactive).
For the compound `CON(C)C(=O)N1N=C(c2cc(F)ccc2F)S[C@@]1(CCCN)c1ccccc1`, the Potency in experiment [1] was 0.0092 µM (active); in [2], 10.3 nM (active) and 3.3 nM (active); in experiment [3], 0.0209 µM (active); in experiment [4], 0.0234 µM (active); in experiment [9], 0.0263 µM (active); in experiment [10], 0.0331 µM (active). The Potency in experiment [11] is 0.0209 µM (active); in experiment [12], 0.0052 µM (active); in experiment [7], 0.0117 µM (active); in experiment [6], 0.0141 µM (active); in experiment [8], 0.0562 µM (active).
As to `CC1Cc2ccccc2N1NC(=O)c1ccc(Cl)c(S(N)(=O)=O)c1` (stereo not drawn), the Potency result in [1], in experiment [2], in experiment [3], in experiment [4], in experiment [9] and in [10] was “inactive” each time. Also, the Potency entry in [12], in [7], in experiment [13] and in experiment [8] was “inactive” each time. The activity (max response) in [6] is 9.73% (inactive) and 7.78% (inactive).
As for `CCOC(=O)c1ccc(OC(=O)CCCCCN=C(N)N)cc1`, the Potency result in experiment [1], in [2] and in experiment [8] was “inactive” each time. Further, the Potency in experiment [3] was 3.32 µM (active); in experiment [4], 3.32 µM (active); in experiment [9], 1.87 µM (active); in experiment [11] it was 7.43 µM (active). Also, the activity (max response) in experiment [6] is 3.73% (inactive).
For the compound `CCOC(=O)C(C)Oc1cccc2c(=O)n(CC(=O)Nc3ccc4c(c3)OCCO4)ccc12` (stereo not drawn), the figures for the Potency in experiment [1] and in experiment [2] were 1.48 µM (active) and 0.934 µM (active), respectively. In addition, the Potency entry in experiment [3], in experiment [5], in experiment [9], in experiment [10], in experiment [11] and in experiment [12] was “inactive” each time. The Potency entry in [7], in experiment [13] and in experiment [8] was “inactive” each time. In addition, in [6], the activity (max response) was 14.3% (inactive).
As to `NC(=O)c1cccc2[nH]c(-c3ccc([C@H]4CCCN4)cc3F)nc12`, the Potency in experiment [1] was 20.6 µM (active); in experiment [2], 16.6 µM (active); in experiment [4] it was 18.7 µM (active); in experiment [7] it was 3.72 µM (active); in experiment [13], 2.64 µM (active); in experiment [8], 8.91 µM (active). The Potency result in [3] is “inactive”. In addition, in experiment [6], the activity (max response) is -3% (inactive).
Regarding `O=C(O)c1ccc2c(c1)nc(Nc1cccc(Cl)c1)c1ccncc12`, the Potency was 1.84 µM (active) and 1.32 µM (active) in experiment [1]; 1.64 µM (active) and 1.66 µM (active) in experiment [2]; 5.9 µM (active) in experiment [3]; 7.43 µM (active) in [4]; 5.9 µM (active) in experiment [10]; 4.69 µM (active) in experiment [11]. Also, the Potency in [6] is 3.55 µM (active); in [8] it was 2.51 µM (active).
On to `CC[C@H](NC(C)C)[C@H](O)c1ccc(O)c2[nH]c(=O)ccc12`, for which the Potency entry in experiment [1] is “inactive and 525 nM (active)”. For the same compound, the Potency result in experiment [2], in experiment [3], in experiment [5], in experiment [9], in experiment [10] and in experiment [11] was “inactive” each time. The Potency entry in experiment [12], in experiment [7], in experiment [13] and in experiment [8] was “inactive” each time. Besides, the activity (max response) in [6] is 3.1% (inactive) and 13.3% (inactive).
